Screens deposited in PubChem BioAssay by National Center for Advancing Translational Sciences (NCATS).
Rows were chosen to be rich in hits. Some 9.3% of all compounds tested hit in one or more screens of this group.
VACV mCherry inh – vaccinia inhibition (mCherry reporter) | Vaccinia virus mCherry reporter infection, fluorescence | Potency, µM (top dose mostly 36.5 µM), actives largely listed as inhibitors | 310,000 compounds, 0.63% hits; calls by dose curve; tested in A549 cells; note: nearly all actives have a fitted effect of over 35% in size
Sm TGR inh – blocks Schistosoma mansoni thioredoxin glutathione reductase. Potency, µM (doses to about 114 µM), usual class: inhibitors. purified TGR, DTNB reduction, TNB absorbance 405 nm. Q962Y6. 360,000 compounds, 3% hits. AID 485364; note: nearly all actives have a fitted effect of over 60% in size
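First, TGR (20 nM dispensed) and NADPH were mixed with compound. Second, a 15 min room-temperature incubation followed. Third, further NADPH and then DTNB were added to start the reaction. Finally, TNB absorbance was monitored kinetically.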
HCMV antiviral – human cytomegalovirus inhibition. HFF cells, HCMV-luciferase reporter, 72 h; active compounds read low. activity change, negative = inhibition, % at 57.5 µM. 410,000 compounds, 4.5% hits; in the data active = activity change below about -60%; inconclusive = no clear call, values can overlap the other calls; inactive = above about -39%
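Screen run at 2 compound doses on HFFs infected with reporter HCMV, MOI 1 PFU/cell. Luciferase activity from cell lysates at 72 h post infection gave inhibition relative to buffer-only and Salinomycin wells.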
Vaccinia Venus – vaccinia inhibition (Venus reporter); Vaccinia virus Venus reporter expression, fluorescence; Potency, µM (titrated, usually from 36.5 µM), most hits filed as inhibitors; 330,000 compounds, 0.46% hits; AID 720580; calls by dose curve; tested in A549 cells; note: nearly all actives have a fitted effect of over 30% in size
HCV inh – inhibitors of hepatitis C virus infection | Potency, µM (top dose mostly 41.8 µM), hits mostly inhibitors | Huh7.5.1 HCVcc-Cre infection, luciferase reporter, 44 h | 340,000 compounds, 3.4% hits | AID 651820
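HCVcc-Cre virus at an moi near 0.5 was added right after compound to cells cultured 4 h from seeding (1,000 cells/well). Luciferase activity was determined 44 h later, 15 min after substrate addition at RT.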
FMDV inh – foot and mouth disease virus antiviral activity; FMDV antiviral cell-based qHTS; Potency, µM (titrated, usually from 57.9 µM), hits mostly inhibitors; 410,000 compounds, 1.2% hits; calls by dose curve; tested in HEK293T cells; note: read-out not given here; nearly all actives have a fitted effect of over 45% in size
Numbers stand for hits; – = inactive; ? = inconclusive; · = not tested or not shown; [ ] = dose if it differs, or a comment. Unless noted, calls come from the whole dose curve; as a rule, active = well fitted curve in the direction sought with a large enough effect; inconclusive = small, poorly fitted or top-dose-only effect, or another doubt; inactive = no such curve, though single readings can be large; an effect the other way counts as inactive or inconclusive.

SMILES	VACV mCherry inh	Sm TGR inh	HCMV antiviral	Vaccinia Venus	HCV inh	FMDV inh
CN(C)c1ccc(NC(=O)CSc2nc(N)c(C(=O)Nc3ccc(N(C)C)cc3)s2)cc1	4µM	–	?	4µM	10µM	?
CCCc1ccc(Oc2cn[nH]c2-c2ccc(O)cc2O)cc1	·	–	-67.8	·	?	–
CC(=O)c1sc(NC(=O)C2CCN(c3ncnc4sc(C)c(C)c34)CC2)nc1-c1ccccc1	–	–	–	–	?	–
N=c1n(CC(=O)c2ccc([N+](=O)[O-])cc2)c2ccccc2n1Cc1ccccc1Cl	–	–	?	–	–	28µM
CC(C)c1nc(SCC(=O)Nc2ccc(N(C)C)cc2)c2ccccc2n1	·	–	-77	·	?	?
COCCNC(=O)C(c1ccc(F)cc1)N(CCOC)C(=O)CCC(=O)Nc1nccs1 (stereo not drawn)	·	–	–	–	–	–
CCOc1cc(/C=C2/C(=O)ON=C2C)cc(Br)c1O	–	–	–	–	–	?
COc1cc(C(=O)NCC(=O)NCC2COc3ccccc3O2)cc(OC)c1OC (stereo not drawn)	–	–	–	–	–	?
CSc1ccc(NC(=O)NN(c2ccccc2)C2CCS(=O)(=O)C2)cc1 (stereo not drawn)	–	·	–	–	·	–
O=C(Nc1ccon1)Nc1ccc(Cl)cc1Cl	·	–	–	·	–	–
N#Cc1c(Nc2ccccc2Cl)s[nH]c1=O	–	–	-87	–	–	–
O=C(CCS(=O)(=O)c1cc2c(cc1Cl)NC(=O)CO2)NCc1ccc(Cl)cc1	–	–	–	–	·	–
Cn1cnc([N+](=O)[O-])c1NCc1ccccc1	·	–	–	·	–	–
O=C(/C=C/c1ccco1)Nc1ccc(C(=O)N2CCOCC2)cc1	–	13µM	–	–	–	–
CC1=C(C(=O)Nc2cc(C(=O)N3CCC(C)CC3)ccc2C)SCCO1	–[7.34 µM]	–	-63	–[7.34 µM]	–	–
Cc1ccc([C@@H]2C[C@H]3[C@@H](CN2S(=O)(=O)c2ccc(C)cc2)C(=O)C[C@@H](c2ccccc2)N3S(=O)(=O)c2ccc(C)cc2)cc1	–	·	–	–	·	–
COc1ccc(N2CCN(S(=O)(=O)CCNC(=O)Cc3ccc(Cl)cc3)CC2)cc1	–	–	–	–	·	–
O=C(COC(=O)/C=C/c1ccccc1)NC1CCCC1	·	·	–	·	–	–
Cc1cccc(Cn2nnc3c(=O)[nH]c(C4CCCN(C(=O)c5ccc(C(C)(C)C)cc5)C4)nc32)c1 (stereo not drawn)	–	–	-70	–	·	?
CCOc1ccc(N2CC(c3nc4ccccc4n3CCOc3ccccc3)CC2=O)cc1 (stereo not drawn)	–	–	–	–	·	–
O=S1(=O)CC(N2CCCC2)CN1Cc1ccccc1 (stereo not drawn)	–	·	–	–	·	–
COc1ccccc1-c1cc(C(F)(F)F)nc(S(=O)(=O)CCCC(=O)Nc2ccccc2F)n1	–[7.34 µM]	–	-102.5	–[7.34 µM]	·	?
O=C(Nc1cccc(Cl)c1)N1CCN2C(=O)c3ccccc3C12c1ccccc1 (stereo not drawn)	?	–	–	?	?	?
C=CCn1c(SC)nccc1=O	–	·	–	–	–	–
Cc1cc(C)c2[nH]c(O)c(N=NC(=S)NCC3CCCO3)c2c1 (stereo not drawn)	–	–	–	–	–	–
SMILES	VACV mCherry inh	Sm TGR inh	HCMV antiviral	Vaccinia Venus	HCV inh	FMDV inh
C=CCNc1sc(C(=O)c2cccs2)c(N)c1C#N	–	–	–	–	–	–
Cc1oc(-c2cccs2)nc1CS(=O)CC(=O)NC1CCCCCC1 (stereo not drawn)	–	18µM	–	–	–	–
CCN(CC)C(=O)N1CCN(Cc2ccc3c(c2)OCO3)CC1	·	·	–	·	–	–
NC(N)=N/N=C/c1ccc(N(c2ccccc2)c2ccccc2)cc1	?	–	-98	10µM	?	32µM
COc1cc(C=C2C(=O)OC(c3ccccc3)OC2=O)cc(Br)c1O (stereo not drawn)	–	–	–	–	–	10µM
Cc1ccc(S(=O)(=O)Nc2cc(C)c(O)c(Sc3n[nH]c(C)n3)c2)cc1	–	44.7µM	–	–	–	–
Cc1cccc(N2C(=O)CC(N3CCN(C(=O)c4ccccc4)CC3)C2=O)c1 (stereo not drawn)	·	?	–	·	–	–
Cc1ccccc1NC(NC(=O)c1cccnc1)C(Cl)(Cl)Cl (stereo not drawn)	–	–	–	–	–	–
CCOc1ccccc1C(=O)N1CCN(c2cccc(Cl)c2)CC1	?	–	-85	?	–	–
COc1ccc(-c2cnc3c(NC=O)cc(-c4ccc(F)cc4)cn23)cc1OC	11µM	·	?	?	·	?
CCN(CC)C(=O)N1c2ccccc2C=Cc2ccccc21	·	–	-81.1	?	?	?
CN(C)CCCNc1ncnc2c1cnn2Cc1ccccc1Cl	–	–	–	–	?	–
Cc1ccc(S(=O)(=O)N2CCN(C(=O)N(C)C)CC2)cc1C	·	–	–	–	?	–
COc1cccc(OC)c1C(=O)NC(=O)Oc1c(F)cccc1F	–	–	–	–	–	–
CC(Sc1ccccc1)C(=O)Nc1ccc(S(=O)(=O)N2CCOCC2)cc1 (stereo not drawn)	–	–	-64.0	–	–	–
Cc1oc(-c2cccc(Cl)c2)nc1CS(=O)(=O)CC(=O)NC1CC1	–	39.8µM	–	–	–	–
CC(C)C1Nc2ccc(S(N)(=O)=O)cc2C2C=CCC21 (stereo not drawn)	–	13µM	–	–	11µM	–
Cc1ccc(NC(=S)N2CCC(c3nc4ccccc4s3)CC2)cc1C	–	–	-90	–	–	·
O=[N+]([O-])c1cc(/C=N/O)ccc1SCc1ccccc1	·	–	-66	·	–	–
COc1cccc(C2=NOC(C(=O)Nc3cccnc3Cl)C2)c1OC (stereo not drawn)	–	–	–	–	–	–
O=C1NC(Cc2ccccc2)c2nc3cc(Cl)ccc3c(=O)n2-c2ccccc21 (stereo not drawn)	·	·	–	·	3.55µM	·
CC(=O)Oc1ccc(C(=O)Nc2ccccc2NC(=O)c2ccc(OC(C)=O)cc2)cc1	·	–	–	·	–	–
CCOc1ccc(NC(=O)c2ccc(NC(=O)N3CCSc4ncccc43)cc2)cc1	–	–	?	–	·	32µM
Cc1nc2ccc(NC(=O)[C@H](C)N3C(=O)C4CC=CCC4C3=O)cc2s1 (stereo partly drawn)	·	·	–	·	–	–
O=C(COC(=O)c1ccc(F)c(S(=O)(=O)N2CCOCC2)c1)NC1CC1	·	–	?	·	–	–
COC(=O)c1c(C(=O)OC)c(-c2ccc(OC)cc2)n2c1CS(=O)(=O)C2	·	50µM	-74	·	–	–
Cc1nn(Cc2ccc(C(=O)Nc3ccccc3C(F)(F)F)o2)c(C)c1Br	·	–	–	·	?	–
